# Screening results deposited in PubChem by National Center for Advancing Translational Sciences (NCATS).
# Hits are enriched below; roughly 2.9% of the tested compounds scored in any of these assays.
# SNCA viab count: GF-AFC viability counterscreen for inhibitors of alpha-synuclein gene (SNCA) expression; HEK-293-SNCA-luc viability, GF-AFC fluorescence, 24 h; Potency, µM (doses to about 57.1 µM), inactives show top-dose activity change, negative = cytotoxicity, actives largely listed as cytotoxic; hit rate 0.12% among 150,000; AID 1671193, 2021;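 note: potency is the fitted concentration of half-maximal effect; 0% = DMSO-treated cells and -100% = medium-only wells without cells; nearly all actives have a fitted effect of over 30% in size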
#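 Cytotoxicity counterscreen: after 24 h compound treatment of genome-edited SNCA-luciferase HEK-293 cells, live-cell protease substrate GF-AFC read by fluorescence after 30 min; activity scaled between DMSO (0%) and medium-only (-100%), curves Hill-fitted.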
# SNCA expr inh: Primary qHTS assay for inhibitors of alpha-synuclein gene (SNCA) expression; HEK-293 SNCA-luciferase knock-in, luminescence, 24 h; Potency, µM (top dose mostly 57.2 µM), for inactives: at the top dose activity change, negative = inhibition, hits mostly inhibitors; hit rate 0.17% among 140,000;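 note: potency is the fitted concentration of half-maximal effect; plate controls were DMSO cells for no effect and cell-free wells for full effect; nearly all actives have a fitted effect of over 45% in size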
# IP6K1 inhibitor: Primary qHTS assay for small molecule inhibitors of Inositol hexaphosphate kinase 1 (IP6K1); Inositol hexakisphosphate kinase 1 (Homo sapiens), Q92551; AID 1645851, 2021; hit rate 0.81% among 140,000; activity change, % (series mostly up to about 58 µM); IP6K1 kinase, ADP-Glo luminescence, 2 h; active compounds read low; in the data active = activity change below about -25%; note: % is set by controls: 0 for no effect and ±100 for the full control effect
#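 ADP-Glo luminescence measures ADP made by human IP6K1 during a 2 h RT reaction with ATP/IP6 (mix at 1.3 mM/130 uM); top library doses 57.5 and 19.1 uM final.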
# KDM5B inh: Primary screen for KDM5B Histone Demethylases FDH-coupled qHTS | Lysine-specific demethylase 5B (Homo sapiens), Q9UGL1 | KDM5B demethylase, FDH-coupled NADH fluorescence (FDH is formaldehyde dehydrogenase) | Potency, µM (series often up to 57.7 µM), usual class: inhibitors | hit rate 2.6% among 220,000 | AID 1347165, 2019; note: potency is the fitted concentration of half-maximal effect; 0% is about no effect; nearly all actives have a fitted effect of over 70% in size
#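 Here, H3K4me3 peptide (12.5 µM in substrate mix) is demethylated by KDM5BΔAP, 200 nM final, after 10 min compound exposure. Formaldehyde product is coupled through FDH (0.25 U/mL in mix) to NADH fluorescence; 30-min ΔRFU feeds dose-response curves.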
# * marks the source's active call; other numbers are inactive results; i = inactive; ? = inconclusive; . = not tested or not shown; [ ] = another dose, or the depositor's remark. Unless noted, calls come from the whole dose curve; as a rule, active = well fitted curve in the direction sought with a large enough effect; inconclusive = small, poorly fitted or top-dose-only effect, or another doubt; inactive = no such curve, though single readings can be large; an effect the other way counts as inactive or inconclusive.
SMILES,SNCA viab count,SNCA expr inh,IP6K1 inhibitor,KDM5B inh
CN(C)C[C@@H]1CN(c2ncccn2)C[C@H]1NC(=O)c1c(F)cccc1F,-2%,-17%,5,32µM*
O=C1CCCN1CC1CCN(C(=O)c2ccc(N3CCC(CO)C3)nc2)CC1 (centres undefined),4%,-5%,5,?
C[C@@H](NC(=O)c1nc2ccccc2[nH]1)c1onc(-c2ccc(F)cc2)c1C(=O)O,1%[87.6 µM],1%[87.6 µM],7,35µM*
O=C(O)Cn1nc(C2CCOCC2)nc1C1CNC(=O)C1 (centres undefined),-6%,-18%,-1,i
c1cncc(-c2cc(-c3cccc4cc[nH]c34)cn3cncc23)c1,-8%[87.6 µM],-11%[87.6 µM],-15,35µM*
CCOC(=O)C1CCN(C(=O)c2cn3cc(-c4ccc(OC)cc4)sc3n2)CC1,-2%,50%,6,.
O=C(NCc1nnc2cc(-c3nc(C4CC4)no3)ccn12)c1c(F)cccc1F,-2%,-14%,13,25µM*
Clc1cccc(CN2CCOC[C@H](Oc3cccnc3)C2)c1,18%[87.6 µM],-4%[87.6 µM],-1,i
Cc1cc(C(=O)N2CCCC(c3nc(C4CCOCC4)no3)C2)n(C)n1 (centres undefined),-1%,6%,-5,i
O=C(NCc1ccccn1)C1CCN(c2nccc(-c3cccnc3)n2)CC1,-1%,51%,8,?
Cc1ccc(CSCC(=O)NCc2ccc3c(c2)OCO3)cc1,.,.,.,i
COCCN1C(=O)c2cccn2CC1CNC(=O)Cc1cccc(F)c1 (centres undefined),3%,-11%,12,i
CC(=O)N1CCN(c2ccnc(-c3nnc(C)n3-c3ccccc3)c2)CC1,10%[87.6 µM],33%[87.6 µM],6,35µM*
COc1ccc(C(=O)NCc2nnc3cc(-c4nc(C(C)C)no4)ccn23)cc1F,3%,1%,33,10µM*
c1cc(Cn2ccc3c(N4CCOCC4)nc(-c4ccc5cn[nH]c5c4)cc32)ccn1,0%[87.6 µM],-23%[87.6 µM],-6,35µM*
CC(C)CN[C@H]1CO[C@H]2[C@@H]1OC[C@@H]2Nc1nccc(-c2cccs2)n1,-17%[87.6 µM],5%[87.6 µM],13,32µM*
Cc1ccc2c(n1)N(C)[C@H](CO)CCN(Cc1ccccc1Cl)C2,-1%[87.6 µM],0%[87.6 µM],4,?
COc1ccc(-c2cnc3[nH]cc(CC(=O)N4CCCC4)c3c2)cc1,-26%[87.6 µM],10%[87.6 µM],-11,35µM*
COCCN1Cc2ccc(NCc3ccccc3)nc2C(C)(C(=O)NC2CCOCC2)C1 (centres undefined),1%[87.6 µM],2%[87.6 µM],10,11µM*
CCc1noc(-c2cccn3c(CNC(=O)c4ccccn4)nnc23)n1,15%,12%,14,25µM*
CCCCCNC(=O)Cc1csc2nc(C)c(-c3cc(C)n(-c4cccc(C)c4C)n3)c(=O)n12,-14%,-20%,23,32µM*
NC(=O)c1ccc2c(c1)C1(CCN(CC3CC3)C1)CN2Cc1ccccc1 (centres undefined),-11%[87.6 µM],24%[87.6 µM],9,35µM*
Cc1cccc(C)c1NC(=O)CSC1=NS(=O)(=O)c2ccccc2N1,.,.,.,i
Cc1cc(C(=O)N[C@@H]2CN(c3ccncn3)C[C@H]2CN(C)C)no1,5%,-2%,23,i
O=C(c1ccc2nc(-c3ccc(F)cc3)cn2c1)N1CCC(F)CC1,-7%,85%,-4,28µM*
O=C(Nc1ccc(Cl)cc1)N1CCC(C(=O)N2CCCC(c3nc4ncccc4[nH]3)C2)CC1 (centres undefined),10%,-20%,-7,.
Cc1cc(C(=O)NCc2cccs2)c2c(C3CCCN3)noc2n1 (centres undefined),2%,4%,5,i
O=C(NC1CC1)c1nc(-c2ccc(Cl)cc2Cl)c2ccccn12,2%,9%,2,28µM*
CCCc1noc(-c2cccn3c(CNC(=O)C4CCCC4)nnc23)n1,-4%,10%,8,28µM*
CCc1cccc(C)c1Nc1c(-c2ccc(N(C)C)cc2)nc2cnccn12,?,-25%,-10,?
